Test results taken from the supplement of paper PMC6992640.
± gives the standard deviation of the averaged measurements.

system: HCI01 (cells of a triple-negative basal-like breast cancer xenograft); test: cell viability (% of vehicle); higher = less cytotoxic; settings: 10 µM; 72 h
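Further: PDX cells carrying CMV promoter-driven luciferase, viability read as total photon flux per second by IVIS imaging following D-luciferin, vehicle control 0.1% DMSO.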

**Q.** How did the cell viability turn out when `CC1COc2c(N3CCN(C)CC3)c(F)cc3c(=O)c(C(=O)O)cn1c23` (stereo not given) [Ofloxacin] was run?
**A.** Its cell viability is 123 ± 23.

**Q.** How did the cell viability turn out when `Cc1cc(Nc2cc(N3CCN(C)CC3)nc(Sc3ccc(NC(=O)C4CC4)cc3)n2)n[nH]1` [VX-680 (MK-0457,Tozasertib)] was run?
**A.** The cell viability was 122 ± 11.

**Q.** With `O=C([O-])P(=O)([O-])[O-].[Na+].[Na+].[Na+]` [Foscarnet Sodium] as the compound, how does the cell viability read?
**A.** Its cell viability is 104 ± 20.

**Q.** For `Cc1onc(-c2ccccc2Cl)c1C(=O)NC1C(=O)N2C1SC(C)(C)C2C(=O)[O-].O.[Na+]` (stereo not given) [Cloxacillin Sodium], which cell viability is on record?
**A.** Its cell viability is 141 ± 32.

**Q.** Which cell viability does the source give for `CNCc1ccc(-c2[nH]c3cc(F)cc4c3c2CCNC4=O)cc1.O=P(O)(O)O` here?
**A.** The cell viability was 161.1 ± 0.84.

**Q.** With `CN1CCC(OC(c2ccccc2)c2ccccc2)CC1.Cl` [Diphenylpyraline HCl] as the compound, how does the cell viability read?
**A.** The cell viability was 86 ± 3.4.

**Q.** For `COc1cc(OC)c(C(=O)CCCN2CCCC2)c(OC)c1.Cl` [Buflomedil HCl], which cell viability is on record?
**A.** The cell viability was 95.4 ± 3.3.

**Q.** With `CC(C)(O)c1ccccc1CCC(SCC1(CC(=O)[O-])CC1)c1cccc(C=Cc2ccc3ccc(Cl)cc3n2)c1.[Na+]` (stereo not given) [Montelukast Sodium] as the compound, how does the cell viability read?
**A.** Its cell viability is 41.5 ± 20.

**Q.** For `CC(=O)Oc1ccccc1C(=O)O` [Aspirin (Acetylsalicylic acid)], which cell viability is on record?
**A.** Its cell viability is 174 ± 16.

**Q.** For `CCN(CCCc1ccccc1)CCCc1ccccc1.O=C(O)CC(O)(CC(=O)O)C(=O)O` [Alverine Citrate], which cell viability is on record?
**A.** The cell viability was 99.4 ± 3.5.
